Reference: PubChem BioAssay (Tox21)
Records with an inconclusive call do not appear. Activity calls are given as the source filed them. Calls follow the shape of the full dose curve.

What was measured:
[1] = biological target: Acetylcholinesterase (Homo sapiens) (UniProt P22303); assay: Acetylcholinesterase (AChE) small molecule antagonists: colormetric cell-based qHTS assay (AID 1347395); also: nearly all actives have a fitted effect of over 30% in size
Method in brief: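 Endogenous AChE of human neuroblastoma SH-SY5Y cells was measured with an Ellman-type DTNB/acetylthiocholine mix. Compound pretreatment lasted 30 min at 37 C; substrate reaction ran 90 min at 37 C.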

[2] = biological target: Acetylcholinesterase (Homo sapiens) (UniProt P22303); assay: Acetylcholinesterase (AChE) small molecule antagonists: enzyme-based qHTS assay (AID 1347397); conditions: Potency: AChE enzyme activity inhibition; outcome: AChE enzyme activity inhibition; also: nearly all actives have a fitted effect of over 55% in size
Method in brief: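 Tox21 library chemicals are tested in qHTS format against recombinant human AChE. The enzyme, dispensed at 50 mU/mL, sits with compound for 30 min at room temperature. A DTNB–acetylthiocholine cocktail follows, and colour is read after 10 min.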

[3] = biological target: Acetylcholinesterase (Homo sapiens) (UniProt P22303); assay: Acetylcholinesterase (AChE) small molecule antagonists: fluorescence cell-based qHTS assay (AID 1347398); conditions: Potency: AChE activity; outcome: AChE activity; also: nearly all actives have a fitted effect of over 50% in size
Method in brief: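 Cellular AChE inhibition: SH-SY5Y cells treated with test chemical for 30 min at 37 C, then acetylthiocholine hydrolysis followed over 40 min at room temperature via thiocholine-reactive Thiolite Green fluorescence (490/520 nm).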

[4] = biological target: Acetylcholinesterase (Homo sapiens) (UniProt P22303); assay: Acetylcholinesterase (AChE) small molecule antagonists: enzyme-based qHTS assay with human liver microsomes (AID 1347399); conditions: Potency: qHTS inhibition; outcome: qHTS inhibition; also: nearly all actives have a fitted effect of over 60% in size
Method in brief: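 Recombinant human AChE (50 mU/mL in the enzyme mix) and human liver microsomes (0.25 mg/mL final) were preincubated with compound and NADPH (0.25 mg/mL final) for 30 min at 37 C. Acetylthiocholine/DTNB was then added; thiocholine was read colorimetrically after 10 min at room temperature.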

Measured: Potency

Sequence of Acetylcholinesterase (Homo sapiens) (P22303 whole entry, looked up): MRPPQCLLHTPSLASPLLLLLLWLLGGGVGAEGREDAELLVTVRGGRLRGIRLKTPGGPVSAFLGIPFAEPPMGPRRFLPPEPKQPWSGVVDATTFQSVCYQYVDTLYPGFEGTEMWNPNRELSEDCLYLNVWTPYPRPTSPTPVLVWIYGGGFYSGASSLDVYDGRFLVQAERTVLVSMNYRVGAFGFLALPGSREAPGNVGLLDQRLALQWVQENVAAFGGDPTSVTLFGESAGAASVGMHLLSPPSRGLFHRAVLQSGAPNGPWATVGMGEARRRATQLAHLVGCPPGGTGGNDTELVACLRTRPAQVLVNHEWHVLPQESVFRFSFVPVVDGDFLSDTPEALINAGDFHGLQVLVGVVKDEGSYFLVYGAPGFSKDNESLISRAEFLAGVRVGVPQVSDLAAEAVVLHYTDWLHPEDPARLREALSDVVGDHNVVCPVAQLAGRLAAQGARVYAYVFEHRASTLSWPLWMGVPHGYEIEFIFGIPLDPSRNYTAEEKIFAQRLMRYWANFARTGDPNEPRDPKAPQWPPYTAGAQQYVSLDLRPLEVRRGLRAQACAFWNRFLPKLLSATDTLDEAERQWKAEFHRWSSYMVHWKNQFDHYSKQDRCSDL

S=C(S)NCCNC(=S)S
inactive: all assays above

CC(=O)Nc1cccc(O)c1
inactive: all assays above

CC(=O)OCCCc1ccccc1
inactive: all assays above

O=S1(=O)CCCO1
inactive: all assays above

C=CC(=O)NC(C)C
inactive: all assays above

Cc1ccc(-c2cc(C(F)(F)F)nn2-c2ccc(S(N)(=O)=O)cc2)cc1
inactive: all assays above

CC1(C)S[C@@H]2[C@H](NC(=O)[C@H](N)c3ccccc3)C(=O)N2[C@H]1C(=O)O
inactive: all assays above

C=CC(=O)OCCCCCCOC(=O)C=C
inactive: all assays above

NC(=O)c1cnccn1
inactive: all assays above

C[C@@H]1C[C@H]2O[C@@]3(O[C@@H]2C(C)(C)O)[C@H](O)[C@@]2(C)[C@@H]4CC[C@H]5C(C)(C)[C@@H](O[C@@H]6OC[C@@H](O)[C@H](O)[C@H]6O)CC[C@@]56C[C@@]46CC[C@]2(C)[C@@H]13
inactive: all assays above

S=C1NC=NC2N=CNC12 (stereo not given)
inactive: all assays above

C[Si](C)(CCCN)O[Si](C)(C)CCCN
inactive: all assays above

CCC(=O)O[C@]1(C(=O)CCl)[C@@H](C)C[C@H]2[C@@H]3CCC4=CC(=O)C=C[C@]4(C)[C@@]3(F)[C@@H](O)C[C@@]21C
inactive: all assays above

CO[C@@H]1[C@@H](OC(N)=O)[C@@H](O)[C@H](Oc2ccc3c(O)c(NC(=O)c4ccc(O)c(CC=C(C)C)c4)c(=O)oc3c2C)OC1(C)C
inactive: all assays above

O=C(OCc1ccccc1)c1ccccc1O
inactive: all assays above

O=[N+]([O-])c1ccccc1Nc1ccccc1
inactive: all assays above

CCc1nn(C2CCCCC2)c2cc(C3(C#N)CCC(C(=O)O)CC3)ccc12 (stereo not given)
inactive: all assays above

CCN(CC#N)c1cccc(C)c1
inactive: all assays above

CO[Si](OC)(OC)OC
inactive: all assays above

CCOc1nc(F)cc2nc(S(=O)(=O)Nc3c(Cl)cccc3C(=O)OC)nn12
inactive: all assays above

c1cc[c]([Bi]([c]2ccccc2)[c]2ccccc2)cc1
inactive: all assays above

COc1ccc(NC(C)=O)cc1
inactive: all assays above

CCCCC(=O)O[C@]1(C(=O)CO)[C@@H](C)C[C@H]2[C@@H]3CCC4=CC(=O)C=C[C@]4(C)[C@@]3(F)[C@@H](O)C[C@@]21C
inactive: all assays above

CCN1CCCC1=O
inactive: all assays above

O=Cc1ccc(C(=O)O)cc1
inactive: all assays above

COCC(=O)O
inactive: all assays above

Cc1c(Cl)cccc1[N+](=O)[O-]
inactive: all assays above

CCCCC(CC)CN1C(=O)C2C3C=CC(C3)C2C1=O (stereo not given)
inactive: all assays above

CCCC(=O)OCCC(C)C
inactive: all assays above

O=C1c2cccc(O)c2C(=O)c2c(O)cccc21
inactive: all assays above
